{"source": "PubChem BioAssay (NCATS)", "note": "Records with an inconclusive call do not appear. Active and inactive are the calls of the source. Calls come from the whole dose curve; as a rule, active = well fitted inhibition curve with a large enough effect; inconclusive = small, poorly fitted or top-dose-only effect; inactive = flat fitted curve, though single readings scatter. % is set by controls: 0 for no effect and ±100 for the full control effect; potency is the fitted concentration of half-maximal effect.", "data": [{"biological_target": "Voltage-gated inwardly rectifying potassium channel KCNH2 (Homo sapiens) (UniProt Q12809)", "sequence (Q12809 whole entry, looked up)": "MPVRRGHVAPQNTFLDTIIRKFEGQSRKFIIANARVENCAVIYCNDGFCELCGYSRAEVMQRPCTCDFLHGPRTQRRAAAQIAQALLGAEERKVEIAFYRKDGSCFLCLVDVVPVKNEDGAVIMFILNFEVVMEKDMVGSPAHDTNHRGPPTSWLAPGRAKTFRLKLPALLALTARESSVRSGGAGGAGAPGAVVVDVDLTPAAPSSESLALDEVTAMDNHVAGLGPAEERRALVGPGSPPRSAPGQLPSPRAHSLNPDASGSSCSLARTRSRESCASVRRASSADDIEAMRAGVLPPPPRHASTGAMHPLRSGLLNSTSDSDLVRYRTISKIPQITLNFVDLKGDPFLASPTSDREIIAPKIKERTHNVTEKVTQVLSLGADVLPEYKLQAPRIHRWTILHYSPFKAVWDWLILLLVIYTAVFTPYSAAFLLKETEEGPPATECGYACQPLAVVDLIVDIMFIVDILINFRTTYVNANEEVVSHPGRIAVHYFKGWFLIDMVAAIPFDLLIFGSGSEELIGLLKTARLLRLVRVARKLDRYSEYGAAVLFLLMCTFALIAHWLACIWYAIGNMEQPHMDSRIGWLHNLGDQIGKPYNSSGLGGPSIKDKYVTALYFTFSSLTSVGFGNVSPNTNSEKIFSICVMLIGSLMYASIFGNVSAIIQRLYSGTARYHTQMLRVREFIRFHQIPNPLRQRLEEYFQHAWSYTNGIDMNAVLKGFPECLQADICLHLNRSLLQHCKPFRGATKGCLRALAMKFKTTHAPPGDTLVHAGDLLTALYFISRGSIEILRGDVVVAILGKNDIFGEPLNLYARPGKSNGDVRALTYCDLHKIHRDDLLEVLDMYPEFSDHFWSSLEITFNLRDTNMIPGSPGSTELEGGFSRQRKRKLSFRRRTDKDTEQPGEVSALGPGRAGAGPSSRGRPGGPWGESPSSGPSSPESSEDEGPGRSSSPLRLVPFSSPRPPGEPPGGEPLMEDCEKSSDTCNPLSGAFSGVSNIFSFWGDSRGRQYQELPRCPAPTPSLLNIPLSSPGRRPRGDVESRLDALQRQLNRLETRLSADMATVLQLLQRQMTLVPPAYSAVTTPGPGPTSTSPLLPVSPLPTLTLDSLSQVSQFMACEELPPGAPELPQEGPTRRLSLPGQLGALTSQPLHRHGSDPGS", "assay": "qHTS Assay for Small Molecule Inhibitors of the Human hERG Channel Activity (AID 588834);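 note: lower thallium flux fluorescence means stronger hERG block; nearly all actives have a fitted effect of over 50% in size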; for activity change, negative = inhibition: top concentration of the series differs between compounds", "settings": "U2OS BacMam hERG, FluxOR thallium flux fluorescence; series mostly up to 46.1 µM; activity change, negative = inhibition: at the top concentration", "summary_of_the_method": "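Kinetic FDSS fluorescence; U2OS + hERG BacMam (~100 virus particles/cell); FluxOR Tl+ flux; ~10 min cpd; AC50 (Hill).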", "values": [{"smiles": "CCc1c2c(nc3ccc(OC(=O)N4CCC(N5CCCCC5)CC4)cc13)-c1cc3c(c(=O)n1C2)COC(=O)[C@]3(O)CC", "activity change, negative = inhibition": "6.8% (inactive)"}, {"smiles": "Nc1[nH]c(=O)ncc1F", "activity change, negative = inhibition": "-0.957% [at 20.6 µM] (inactive)"}, {"smiles": "CC(C)Cn1cnc2c(N)nc3ccccc3c21", "activity change, negative = inhibition": "-1.91% (inactive)"}, {"smiles": "Nc1nc(F)nc2c1ncn2[C@@H]1O[C@H](CO)[C@@H](O)[C@@H]1O", "activity change, negative = inhibition": "15.7% (inactive)"}, {"smiles": "C[C@@H]1CN(c2c(F)c(N)c3c(=O)c(C(=O)O)cn(C4CC4)c3c2F)C[C@H](C)N1", "activity change, negative = inhibition": "-10.7% (inactive)"}, {"smiles": "CCOC(=O)c1ccc(OC(=O)CCCCCN=C(N)N)cc1", "activity change, negative = inhibition": "-2.06% [at 20.6 µM] (inactive)"}, {"smiles": "COC(=O)Nc1nc2ccc(Sc3ccccc3)cc2[nH]1", "activity change, negative = inhibition": "-2.7% [at 20.6 µM] (inactive)"}, {"smiles": "NC(=O)N1c2ccccc2CC(=O)c2ccccc21", "activity change, negative = inhibition": "-6.28% (inactive)"}, {"smiles": "CNS(=O)(=O)Cc1ccc2[nH]cc(CCN(C)C)c2c1", "activity change, negative = inhibition": "-11.5% (inactive)"}, {"smiles": "COc1ncnc(NS(=O)(=O)c2ccc(N)cc2)c1OC", "activity change, negative = inhibition": "5.79% (inactive)"}, {"smiles": "CCCCOc1ccc(CC(=O)NO)cc1", "activity change, negative = inhibition": "-3.84% [at 20.6 µM] (inactive)"}, {"smiles": "O=C(O)c1cccnc1", "activity change, negative = inhibition": "11.9% (inactive)"}, {"smiles": "Clc1ccccc1CN1CCc2sccc2C1", "Potency": "14.1 µM (active)"}, {"smiles": "CCN[C@H]1C[C@H](C)S(=O)(=O)c2sc(S(N)(=O)=O)cc21", "activity change, negative = inhibition": "2.11% (inactive)"}, {"smiles": "COc1ccc(-c2ccc3cc(C(=O)O)ccc3c2)cc1C12CC3CC(CC(C3)C1)C2", "activity change, negative = inhibition": "-16.3% (inactive)"}, {"smiles": "C#CCN[C@@H]1CCc2ccccc21", "activity change, negative = inhibition": "16.7% (inactive)"}, {"smiles": "O=c1cc(O)c(Cl)c[nH]1", "activity change, negative = inhibition": "6.16% (inactive)"}, {"smiles": "COc1cnc(NS(=O)(=O)c2ccc(N)cc2)nc1", "activity change, negative = inhibition": "0.942% [at 20.6 µM] (inactive)"}, {"smiles": "O=P(O)(O)C(O)(Cc1cccnc1)P(=O)(O)O", "activity change, negative = inhibition": "8.77% (inactive)"}, {"smiles": "CCCN[C@H]1CCc2nc(N)sc2C1", "activity change, negative = inhibition": "-0.859% (inactive)"}, {"smiles": "CC(C)C1CCC(C(=O)N[C@H](Cc2ccccc2)C(=O)O)CC1", "note": "(stereo partly specified)", "activity change, negative = inhibition": "1.48% (inactive)"}]}]}
